{"source": "PubChem BioAssay (NCATS)", "key": {"[1]": {"assay": "qHTS drug screen for cell cycle checkpoint inhibitors in PARPi-resistant BRCA-mutant ovarian cancer cell lines. (AID 1963452; calls by dose curve)", "conditions": "PEO1/OlaR viability, CellTiter-Glo luminescence, 96 h, stronger effect = lower value", "method_in_brief": "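PEO1, PEO4 and PEO1/OlaR ovarian cancer cells, 600 per well, exposed 96 h at 37C to a dilution series. Viability read by CellTiter-Glo luminescence, normalized to DMSO and empty wells; activity summarized as Z-AUC.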"}, "[2]": {"assay": "Primary redox qHTS assay for identification of artifact compounds. (AID 1845223)", "conditions": "Amplex Red/HRP redox cycling with DTT, fluorescence; series mostly up to 53.8 µM", "method_in_brief": "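Amplex Red (25 uM) and HRP (250 mU/mL) in HBSS, with compounds for 15 min, then 250 uM DTT for 30 min, room temperature, dark. Fluorescence 525/598 nm read; normalized to DMSO and 10 uM DA3003; Hill fit.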"}, "[3]": {"assay": "qHTS profiling for inhibitors of Plasmodium falciparum proliferation (AID 504749); note: potency is the fitted concentration of half-maximal effect; for all read-outs here: nearly all actives have a fitted effect of over 60% in size", "conditions": "P. falciparum in erythrocytes, SYBR Green DNA, 72 h; for activity, negative = inhibition: at 28.7 µM (top of the series)", "method_in_brief": "(§1)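 Readout was DNA-dye fluorescence from lysed cultures, ex 485/em 535 nm. Parasitized red cells had grown 72 h with compound; data scaled between 0.29 uM artemisinin and DMSO wells and corrected using vehicle-only plates.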"}, "3D7": {"tested_on": "3D7", "assay": "qHTS profiling for inhibitors of Plasmodium falciparum proliferation (AID 504749)", "conditions": "P. falciparum in erythrocytes, SYBR Green DNA, 72 h; series mostly up to 28.7 µM", "method_in_brief": "as §1"}, "7G8": {"tested_on": "7G8", "assay": "qHTS profiling for inhibitors of Plasmodium falciparum proliferation (AID 504749)", "conditions": "P. falciparum in erythrocytes, SYBR Green DNA, 72 h; series mostly up to 28.7 µM", "method_in_brief": "as §1"}, "AA1029": {"tested_on": "AA1029", "assay": "qHTS profiling for inhibitors of Plasmodium falciparum proliferation (AID 504749)", "conditions": "P. falciparum in erythrocytes, SYBR Green DNA, 72 h; series mostly up to 28.7 µM", "method_in_brief": "as §1"}, "AS120": {"tested_on": "AS120", "assay": "qHTS profiling for inhibitors of Plasmodium falciparum proliferation (AID 504749)", "conditions": "P. falciparum in erythrocytes, SYBR Green DNA, 72 h; series mostly up to 28.7 µM", "method_in_brief": "as §1"}, "ATS189": {"tested_on": "ATS189", "assay": "qHTS profiling for inhibitors of Plasmodium falciparum proliferation (AID 504749)", "conditions": "P. falciparum in erythrocytes, SYBR Green DNA, 72 h; series mostly up to 28.7 µM", "method_in_brief": "as §1"}, "[4]": {"target": "Cytochrome P450 3A4 (Homo sapiens) (UniProt P08684)", "sequence (P08684 whole entry, looked up)": "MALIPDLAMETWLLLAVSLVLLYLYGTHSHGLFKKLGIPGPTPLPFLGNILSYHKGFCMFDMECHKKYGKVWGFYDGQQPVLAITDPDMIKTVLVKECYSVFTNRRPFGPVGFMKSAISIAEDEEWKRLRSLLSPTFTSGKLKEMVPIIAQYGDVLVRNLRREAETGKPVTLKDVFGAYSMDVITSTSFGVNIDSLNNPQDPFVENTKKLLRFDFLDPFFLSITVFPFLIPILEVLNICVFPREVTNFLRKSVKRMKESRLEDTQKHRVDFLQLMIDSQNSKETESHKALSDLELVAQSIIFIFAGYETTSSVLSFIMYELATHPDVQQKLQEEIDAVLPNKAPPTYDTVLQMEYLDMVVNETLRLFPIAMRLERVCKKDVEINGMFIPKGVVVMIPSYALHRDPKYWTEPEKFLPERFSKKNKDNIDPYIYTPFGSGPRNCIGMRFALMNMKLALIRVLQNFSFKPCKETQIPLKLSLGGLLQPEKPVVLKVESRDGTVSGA", "assay": "qHTS for inhibitors of CYP3A4 against the NCATS DSHEA and TCM libraries (AID 1919971)", "conditions": "recombinant CYP3A4 enzyme activity, luminescence qHTS; series mostly up to 34.1 µM", "method_in_brief": "(§2)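 Light output from converted D-luciferin reports remaining CYP activity. Compounds preincubate with enzyme and substrate for 15 min; NADPH regeneration (1x final) runs the reaction for 30-45 min.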"}, "[5]": {"target": "Cytochrome P450 2D6 (Homo sapiens) (UniProt P10635)", "sequence (P10635 whole entry, looked up)": "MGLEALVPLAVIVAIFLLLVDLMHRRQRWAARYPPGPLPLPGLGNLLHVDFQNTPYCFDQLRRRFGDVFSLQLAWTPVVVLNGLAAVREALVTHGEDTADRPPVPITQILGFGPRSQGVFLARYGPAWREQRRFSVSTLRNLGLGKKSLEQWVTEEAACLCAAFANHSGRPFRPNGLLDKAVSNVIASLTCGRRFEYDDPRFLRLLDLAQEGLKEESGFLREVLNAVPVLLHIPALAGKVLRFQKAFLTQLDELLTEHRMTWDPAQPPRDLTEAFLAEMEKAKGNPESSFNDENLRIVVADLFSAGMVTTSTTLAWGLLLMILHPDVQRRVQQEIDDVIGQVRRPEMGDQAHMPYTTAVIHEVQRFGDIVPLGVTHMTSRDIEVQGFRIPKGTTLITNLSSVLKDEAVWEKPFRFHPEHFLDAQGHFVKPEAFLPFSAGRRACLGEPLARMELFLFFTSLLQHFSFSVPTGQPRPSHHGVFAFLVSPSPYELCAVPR", "assay": "qHTS for inhibitors of CYP2D6 against the NCATS DSHEA and TCM libraries (AID 1919972)", "conditions": "CYP2D6 enzymatic inhibition, luminescence qHTS; series mostly up to 34.1 µM", "method_in_brief": "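Steps: enzyme plus luciferin substrate dispensed; test substances pinned; 15 min RT; 1x NADPH regenerating solution added, 30–45 min RT protected from light; detection reagent, 30 min RT; luminescence measured. Minus-enzyme wells as background.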"}, "[6]": {"target": "Cytochrome P450 2C9 (Homo sapiens) (UniProt P11712)", "sequence (P11712 whole entry, looked up)": "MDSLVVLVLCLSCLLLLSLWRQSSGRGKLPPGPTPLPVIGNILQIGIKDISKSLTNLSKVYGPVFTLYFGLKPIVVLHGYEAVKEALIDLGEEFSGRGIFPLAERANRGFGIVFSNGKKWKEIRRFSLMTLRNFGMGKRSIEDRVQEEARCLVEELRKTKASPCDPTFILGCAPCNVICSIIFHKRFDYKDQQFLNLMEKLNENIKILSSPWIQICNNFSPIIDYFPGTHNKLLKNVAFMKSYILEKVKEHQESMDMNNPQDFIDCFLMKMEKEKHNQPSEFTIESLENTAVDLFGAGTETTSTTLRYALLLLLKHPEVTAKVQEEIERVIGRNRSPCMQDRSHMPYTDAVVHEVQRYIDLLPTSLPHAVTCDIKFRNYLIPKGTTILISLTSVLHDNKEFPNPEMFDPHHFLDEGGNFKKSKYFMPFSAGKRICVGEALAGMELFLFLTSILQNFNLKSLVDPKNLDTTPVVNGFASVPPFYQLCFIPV", "assay": "qHTS for inhibitors of CYP2C9 against the NCATS DSHEA and TCM libraries (AID 1919973)", "conditions": "recombinant CYP2C9 enzyme activity, luminescence; series mostly up to 34.1 µM", "method_in_brief": "as §2"}, "[7]": {"target": "Cytochrome P450 2C19 (Homo sapiens) (UniProt P33261)", "sequence (P33261 whole entry, looked up)": "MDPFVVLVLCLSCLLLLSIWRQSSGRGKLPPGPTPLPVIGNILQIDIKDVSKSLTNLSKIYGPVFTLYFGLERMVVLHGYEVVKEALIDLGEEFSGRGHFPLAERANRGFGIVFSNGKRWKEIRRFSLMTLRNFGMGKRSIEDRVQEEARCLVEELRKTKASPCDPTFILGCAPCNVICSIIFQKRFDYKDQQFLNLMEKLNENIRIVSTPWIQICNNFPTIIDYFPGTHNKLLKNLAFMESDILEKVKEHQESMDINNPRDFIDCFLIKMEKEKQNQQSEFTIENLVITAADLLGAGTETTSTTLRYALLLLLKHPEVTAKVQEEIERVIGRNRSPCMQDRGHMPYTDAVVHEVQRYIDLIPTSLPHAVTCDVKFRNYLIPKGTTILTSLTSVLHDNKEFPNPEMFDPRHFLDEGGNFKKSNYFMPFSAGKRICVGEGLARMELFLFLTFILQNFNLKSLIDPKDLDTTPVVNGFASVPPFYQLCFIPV", "assay": "qHTS for inhibitors of CYP2C19 against the NCATS DSHEA and TCM libraries (AID 1919974)", "conditions": "CYP2C19 enzyme inhibition, luminescence qHTS; series mostly up to 34.1 µM", "method_in_brief": "as §2"}, "[8]": {"assay": "KB-3-1 P-gp reporter qHTS against the NCATS DSHEA and TCM libraries (AID 1919975)", "conditions": "KB-3-1 parental cells, CellTiter-Glo luminescence viability, 72 h; series mostly up to 26.1 µM", "method_in_brief": "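Cell viability qHTS: 500 KB-3-1 cells/well, substances in titration, ~72 h, 37C; luminescent CellTiter-Glo read.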"}, "[9]": {"target": "Cytochrome P450 1A2 (Homo sapiens) (UniProt P05177)", "sequence (P05177 whole entry, looked up)": "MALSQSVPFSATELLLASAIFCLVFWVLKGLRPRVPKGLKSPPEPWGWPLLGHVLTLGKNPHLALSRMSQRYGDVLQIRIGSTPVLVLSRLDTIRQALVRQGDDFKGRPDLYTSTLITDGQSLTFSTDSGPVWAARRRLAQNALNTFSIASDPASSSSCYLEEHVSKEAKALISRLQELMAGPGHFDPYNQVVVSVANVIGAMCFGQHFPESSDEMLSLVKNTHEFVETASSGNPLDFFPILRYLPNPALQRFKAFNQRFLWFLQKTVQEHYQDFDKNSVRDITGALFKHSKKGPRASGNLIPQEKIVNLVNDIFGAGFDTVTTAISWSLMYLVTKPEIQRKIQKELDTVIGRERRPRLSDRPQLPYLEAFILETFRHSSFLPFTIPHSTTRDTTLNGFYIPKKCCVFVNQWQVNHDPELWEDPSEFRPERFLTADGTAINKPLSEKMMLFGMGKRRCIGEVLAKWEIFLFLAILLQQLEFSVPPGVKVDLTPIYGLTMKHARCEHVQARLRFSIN", "assay": "qHTS for inhibitors of CYPIA2 against the NCATS DSHEA and TCM libraries (AID 1919976)", "conditions": "recombinant CYP1A2 enzyme activity, luminescence; series mostly up to 37 µM", "method_in_brief": "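In this quantitative HTS, inhibition of recombinant human CYP1A2 was measured as loss of luciferin-derived luminescence. Turnover ran 30-45 min at RT after NADPH regeneration solution was added.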"}, "[10]": {"assay": "KB-8-5-11 P-gp reporter qHTS against the NCATS DSHEA and TCM libraries (AID 1919977)", "conditions": "KB-8-5-11 cells; series mostly up to 26.1 µM", "method_in_brief": "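Viability of drug-resistant KB-8-5-11 cells is measured by CellTiter-Glo luminescence following roughly 72 h treatment at 37C. Substances were titrated, with bortezomib as intraplate control.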"}, "[11]": {"assay": "qHTS Counterscreen for compound interference against the NCATS DSHEA and TCM libraries (AID 1919978)", "conditions": "firefly luciferase detection reagent interference, luminescence", "method_in_brief": "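Interference check: test samples were incubated with D-luciferin (final 1 uM) or buffer only for 15 min, room temperature, in a qHTS titration up to 39.8 uM, then developed with detection reagent and read by luminescence.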"}, "[12]": {"assay": "Dual reporter qHTS for agonist of Pregnane X Receptor (hPXR) against the NCATS DSHEA and TCM libraries: Fluorescence readout (AID 1920058)", "conditions": "PXR dual reporter cells; series mostly up to 40 µM", "method_in_brief": "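Measures viability of the PXR reporter HepG2 line by protease-substrate fluorescence (405/540 nm), taken 1 h after CellTiter-Fluor addition. Substances are tested as concentration series over a ~24 h exposure, with rifampicin as agonist control.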"}, "[13]": {"target": "Nuclear receptor subfamily 1 group I member 2 (Homo sapiens) (UniProt O75469)", "sequence (O75469 whole entry, looked up)": "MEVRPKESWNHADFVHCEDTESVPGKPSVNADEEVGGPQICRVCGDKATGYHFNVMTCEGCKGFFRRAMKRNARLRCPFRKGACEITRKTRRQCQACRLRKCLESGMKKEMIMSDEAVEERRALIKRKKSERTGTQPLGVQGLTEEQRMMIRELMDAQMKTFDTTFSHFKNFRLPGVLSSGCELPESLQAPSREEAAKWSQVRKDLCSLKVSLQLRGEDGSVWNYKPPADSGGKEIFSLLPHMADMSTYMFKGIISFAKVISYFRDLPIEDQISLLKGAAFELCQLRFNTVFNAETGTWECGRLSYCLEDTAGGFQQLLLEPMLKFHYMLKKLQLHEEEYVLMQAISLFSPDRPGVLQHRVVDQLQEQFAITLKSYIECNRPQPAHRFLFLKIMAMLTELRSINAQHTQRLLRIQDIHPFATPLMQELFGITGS", "assay": "Dual reporter qHTS for agonist of Pregnane X Receptor (hPXR) against the NCATS DSHEA and TCM libraries: Luminescence readout (AID 1920059)", "conditions": "hPXR dual reporter cells, luciferase luminescence agonist; series mostly up to 40 µM", "method_in_brief": "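hPXR-Luc HepG2 cells, 2000/well in 5% charcoal-stripped FBS medium, attached 5 h, then exposed 24 h at 37C to compounds. Viability by CellTiter-Fluor, then luciferase luminescence with ONE-Glo.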"}, "[14]": {"assay": "Dual reporter qHTS for antagonist of Pregnane X Receptor (hPXR) against the NCATS DSHEA and TCM libraries: Fluorescence Readout (AID 1920061)", "conditions": "PXR dual reporter cells, antagonist mode; series mostly up to 40 µM", "method_in_brief": "(§3)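 HepG2 hPXR-Luc, 2000 cells/well, charcoal-stripped FBS medium; 5 h attach; RIF 2 uM final; 24 h 37C/5% CO2; CellTiter-Fluor 1 h, fluor 405/540; ONE-Glo 30 min RT, lum.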"}, "[15]": {"target": "Nuclear receptor subfamily 1 group I member 2 (Homo sapiens) (UniProt O75469)", "assay": "Dual reporter qHTS for antagonist of Pregnane X Receptor (hPXR) against the NCATS DSHEA and TCM libraries: Luminescence Readout (AID 1920060)", "conditions": "hPXR dual reporter cells, luciferase luminescence, antagonist mode; series mostly up to 40 µM", "method_in_brief": "as §3"}, "[16]": {"conditions": "measured here: PEO1 parental Z-AUC"}}, "note": "Several values for one entry are separate records, joined by “and”; a condition that tells them apart may be missing. Equal entries are not always repeated. Records with an inconclusive call do not appear. A call without a number means that no potency is given here. The source holds several records for some structures; these can differ, active in one and inactive in another. Activity calls are given as the source filed them. Unless noted, calls come from the whole dose curve; as a rule, active = well fitted curve in the direction sought with a large enough effect; inconclusive = small, poorly fitted or top-dose-only effect, or another doubt; inactive = no such curve, though single readings can be large; an effect the other way counts as inactive or inconclusive. Throughout, for potency: potency is the fitted concentration of half-maximal effect."}
{"smiles": "CC(=O)c1c(O)c(C)c(O)c(Cc2c(O)c3c(c(C(=O)/C=C/c4ccccc4)c2O)OC(C)(C)C=C3)c1O", "values": [{"measurement": "Z-AUC", "setting": "[1]", "value": "1.03 (inactive)"}, {"measurement": "Z-AUC", "setting": "[1]; [16]", "value": 0.667}, {"measurement": "Z-AUC", "setting": "[1]; measured here: PEO4 Z-AUC", "value": 0.636}]}
{"smiles": "C=C[C@H]1CN2CC[C@H]1C[C@@H]2[C@@H](O)c1ccnc2ccccc12", "values": [{"measurement": "outcome", "setting": "[2]", "value": "inactive"}, {"measurement": "Z-AUC", "setting": "[1]", "value": "1.32 (inactive)"}, {"measurement": "Z-AUC", "setting": "[1]; [16]", "value": 0.858}, {"measurement": "Z-AUC", "setting": "[1]; measured here: PEO4 Z-AUC", "value": 1.06}]}
{"smiles": "C[C@]12CC[C@H]3[C@@H]([C@H](O)CC4=CC(=O)CC[C@@]43C)[C@@H]1CC[C@@H]2O", "values": [{"measurement": "outcome", "setting": "[2]", "value": "inactive"}]}
{"smiles": "CC(C)(C)c1cc(O)ccc1O", "values": [{"measurement": "activity, negative = inhibition", "setting": "[3]; parasite line A", "value": "-22.4% (inactive)"}, {"measurement": "Potency", "setting": "[3]; parasite line A", "value": "7.94 µM (active)"}, {"measurement": "Potency", "setting": "[3]; parasite line B", "value": "8.91 µM (active)"}, {"measurement": "Potency", "setting": "3D7", "value": "2.24 µM (active)"}, {"measurement": "Potency", "setting": "7G8", "value": "3.16 µM (active) and 2.82 µM (active)"}, {"measurement": "Potency", "setting": "AA1029", "value": "8.91 µM (active) and inactive"}, {"measurement": "Potency", "setting": "AS120", "value": "8.91 µM (active)"}, {"measurement": "Potency", "setting": "ATS189", "value": "10 µM (active)"}]}
{"smiles": "CNC(C)C(O)c1ccc(O)cc1", "note": "(stereo not given)", "values": [{"measurement": "outcome", "setting": "[4]", "value": "inactive"}, {"measurement": "outcome", "setting": "[5]", "value": "inactive"}, {"measurement": "outcome", "setting": "[6]", "value": "inactive"}, {"measurement": "Potency", "setting": "[7]", "value": "inactive"}, {"measurement": "outcome", "setting": "[8]", "value": "inactive"}, {"measurement": "outcome", "setting": "[9]", "value": "inactive"}, {"measurement": "outcome", "setting": "[10]", "value": "inactive"}, {"measurement": "max response", "setting": "[11]", "value": "-3.49% (inactive)"}, {"measurement": "outcome", "setting": "[12]", "value": "inactive"}, {"measurement": "outcome", "setting": "[13]", "value": "inactive"}, {"measurement": "outcome", "setting": "[14]", "value": "inactive"}, {"measurement": "activity, negative = inhibition", "setting": "[3]; parasite line A", "value": "5.26% (inactive)"}, {"measurement": "activity, negative = inhibition", "setting": "[3]; parasite line B", "value": "-1.7% (inactive)"}, {"measurement": "Potency", "setting": "3D7", "value": "inactive"}, {"measurement": "Potency", "setting": "7G8", "value": "inactive"}, {"measurement": "Potency", "setting": "AA1029", "value": "inactive"}, {"measurement": "Potency", "setting": "AS120", "value": "inactive"}, {"measurement": "Potency", "setting": "ATS189", "value": "inactive"}]}
{"smiles": "OC1(c2ccc(Cl)cc2)c2ccccc2C2=NCCN21", "note": "(stereo not given)", "values": [{"measurement": "outcome", "setting": "[2]", "value": "inactive"}]}
{"smiles": "Cn1ncnc1COc1nn2c(-c3c(F)cccc3F)nnc2cc1C1CCC1", "values": [{"measurement": "outcome", "setting": "[2]", "value": "inactive"}]}
{"smiles": "O=Cc1ccco1", "values": [{"measurement": "outcome", "setting": "[5]", "value": "inactive"}, {"measurement": "Potency", "setting": "[7]", "value": "6.31 µM (active)"}, {"measurement": "outcome", "setting": "[8]", "value": "inactive"}, {"measurement": "outcome", "setting": "[10]", "value": "inactive"}, {"measurement": "max response", "setting": "[11]", "value": "-3.87% (inactive)"}, {"measurement": "outcome", "setting": "[12]", "value": "inactive"}, {"measurement": "outcome", "setting": "[15]", "value": "inactive"}, {"measurement": "outcome", "setting": "[14]", "value": "inactive"}, {"measurement": "activity, negative = inhibition", "setting": "[3]; parasite line A", "value": "-15.5% (inactive)"}, {"measurement": "activity, negative = inhibition", "setting": "[3]; parasite line B", "value": "9.74% (inactive)"}, {"measurement": "Potency", "setting": "3D7", "value": "inactive"}, {"measurement": "Potency", "setting": "7G8", "value": "inactive"}, {"measurement": "Potency", "setting": "AA1029", "value": "inactive"}, {"measurement": "Potency", "setting": "ATS189", "value": "inactive"}]}
